From PubChem BioAssay (Tox21)
Several values for one entry are separate records, joined by “and”; a condition that tells them apart may be missing. Identical values can stand only once. Records with an inconclusive call do not appear. Activity calls are given as the source filed them. Unless noted, calls follow the shape of the dose curve; as a rule, active = well fitted curve in the direction sought with a large enough effect in the repeat runs; inconclusive = weak or mixed curves; inactive = no such curve, though single readings can be large; an effect the other way counts as inactive or inconclusive.

What was measured:
[1] = Caspase-3/7 induction in HepG2 cells by small molecules, qHTS assay (AID 1346978); also: nearly all actives have a fitted effect of over 15% in size; also: potency is read from the fitted curve at half-maximal effect
Procedure, shortened: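 Wild-type HepG2 cells (2,000/well) were settled 5 h at 37 C, 5% CO2, then exposed to compounds in DMSO for 17 h. Caspase-3/7 activity was read by luminescence 30 min after adding Caspase-Glo 3/7 reagent at room temperature.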

[2] = Caspase-3/7 induction in CHO-K1 cells by small molecules, qHTS cell viability counter screen (AID 1346979); also: nearly all actives have a fitted effect of over 35% in size; also: potency is read from the fitted curve at half-maximal effect
Procedure, shortened: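 To flag cytotoxic compounds, treated CHO-K1 wild-type cells were given CellTiter-Fluor at 16hr and read fluorescently after 1hr at 37C; the caspase-3/7 luminescence was measured in these same wells.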

[3] = Caspase-3/7 induction in CHO-K1 cells by small molecules, qHTS assay (AID 1346980); also: nearly all actives have a fitted effect of over 15% in size
Procedure, shortened: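 Wild-type cells were seeded at 1,500 per well and settled 5 hr at 37 C, 5% CO2, then exposed to DMSO-dissolved compounds for 17 hr. Caspase-Glo 3/7 reagent was added, and luminescence was read after 30min at room temperature.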

[4] = target: Nuclear receptor subfamily 1 group I member 2 (Homo sapiens) (UniProt O75469); assay: Human pregnane X receptor (PXR) small molecule agonists, qHTS assay (AID 1346982); also: nearly all actives have a fitted effect of over 35% in size; also: potency is read from the fitted curve at half-maximal effect
Nuclear receptor subfamily 1 group I member 2 (Homo sapiens), sequence (O75469 whole entry, looked up): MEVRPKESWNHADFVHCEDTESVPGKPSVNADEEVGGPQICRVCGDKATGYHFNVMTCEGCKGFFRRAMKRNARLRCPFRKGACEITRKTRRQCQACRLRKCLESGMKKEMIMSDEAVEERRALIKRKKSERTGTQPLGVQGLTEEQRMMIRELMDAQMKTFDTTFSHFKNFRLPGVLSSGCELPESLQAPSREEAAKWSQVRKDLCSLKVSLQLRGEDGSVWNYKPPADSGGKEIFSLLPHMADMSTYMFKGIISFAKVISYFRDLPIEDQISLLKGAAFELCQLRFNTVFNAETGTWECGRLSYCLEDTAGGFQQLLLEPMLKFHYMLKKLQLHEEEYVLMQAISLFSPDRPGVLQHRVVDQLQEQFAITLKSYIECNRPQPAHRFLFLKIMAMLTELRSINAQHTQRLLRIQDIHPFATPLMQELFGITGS
Procedure, shortened: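 We seeded PXR-Luc HepG2 cells in assay medium containing 5% charcoal-stripped FBS, added compounds 5 hr later, incubated 24 hr, and read luminescence with ONE-Glo reagent.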

[5] = target: Acetylcholinesterase (Homo sapiens) (UniProt P22303); assay: Acetylcholinesterase (AChE) small molecule antagonists: colormetric cell-based qHTS assay (AID 1347395; calls by dose curve; also: nearly all actives have a fitted effect of over 30% in size)
Acetylcholinesterase (Homo sapiens), sequence (P22303 whole entry, looked up): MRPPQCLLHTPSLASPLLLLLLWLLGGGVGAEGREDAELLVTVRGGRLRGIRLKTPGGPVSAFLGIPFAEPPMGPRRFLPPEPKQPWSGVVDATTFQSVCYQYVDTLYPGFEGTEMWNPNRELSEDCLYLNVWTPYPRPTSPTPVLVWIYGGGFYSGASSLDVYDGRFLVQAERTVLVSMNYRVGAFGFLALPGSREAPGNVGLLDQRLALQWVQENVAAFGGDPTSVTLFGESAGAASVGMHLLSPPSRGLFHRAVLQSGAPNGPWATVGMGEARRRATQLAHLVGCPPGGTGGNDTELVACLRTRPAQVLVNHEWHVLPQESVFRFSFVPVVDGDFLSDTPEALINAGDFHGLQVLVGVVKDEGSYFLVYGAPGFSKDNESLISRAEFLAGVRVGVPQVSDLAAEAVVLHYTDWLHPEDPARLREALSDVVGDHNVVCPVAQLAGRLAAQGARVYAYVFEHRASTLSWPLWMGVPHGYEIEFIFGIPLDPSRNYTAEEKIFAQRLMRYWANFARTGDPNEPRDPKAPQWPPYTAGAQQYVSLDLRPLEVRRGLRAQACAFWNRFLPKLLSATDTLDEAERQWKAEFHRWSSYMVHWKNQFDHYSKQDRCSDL
Procedure, shortened: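 Neuroblastoma line SH-SY5Y supplied the enzyme; cells were preincubated with compound for 30 min at 37 C and 5% CO2. Acetylthiocholine with DTNB was then added for 90 min at 37 C, and thiocholine was measured by colour.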

[6] = target: Acetylcholinesterase (Homo sapiens) (UniProt P22303); assay: Acetylcholinesterase (AChE) small molecule antagonists: enzyme-based qHTS assay (AID 1347397; calls by dose curve; also: nearly all actives have a fitted effect of over 55% in size); settings: Potency: AChE enzyme activity inhibition
Procedure, shortened: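 Recombinant human AChE, dispensed at 50 mU/mL, was preincubated with Tox21 10K compounds or DMSO vehicle for 30 min at room temperature. DTNB plus acetylthiocholine was then added, and thiocholine was measured colorimetrically after a further 10 min.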

[7] = Caspase-3/7 induction in HepG2 cells by small molecules, qHTS cell viability counter screen (AID 1346981); also: nearly all actives have a fitted effect of over 30% in size; also: potency is read from the fitted curve at half-maximal effect
Procedure, shortened: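 Multiplexed with the caspase-3/7 assay: HepG2 cells, 16 hr compound treatment, CellTiter-Fluor viability detection by fluorescence.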

[8] = target: Nuclear receptor subfamily 1 group I member 2 (Homo sapiens) (UniProt O75469); assay: CYP3A4 induction through human pregnane X receptor (PXR) by small molecules, qHTS assay (AID 1346984); also: nearly all actives have a fitted effect of over 40% in size; also: potency is read from the fitted curve at half-maximal effect
Procedure, shortened: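 qHTS, concentration-response format: HepG2 DPX-2 line, PXR/CYP3A4-luc. Exposure 24 h, 37C. Substrate Luciferin-IPA 3uM final, 3 h. Detection One-Glo, 30 min RT.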

[9] = target: Nuclear receptor subfamily 1 group I member 2 (Homo sapiens) (UniProt O75469); assay: Human pregnane X receptor (PXR) activation by small molecules, qHTS assay (AID 1346985); also: nearly all actives have a fitted effect of over 40% in size; also: potency is read from the fitted curve at half-maximal effect
Procedure, shortened: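 DPX-2 cells (HepG2 co-transfected with a PXR response element and a CYP3A4-promoter luciferase construct) were seeded at 2,000 per well, rested 5 hr at 37C, then exposed to DMSO-dissolved compounds for 24 hr. Activation was read as luciferase luminescence.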

[10] = target: Nuclear receptor subfamily 1 group I member 2 (Rattus norvegicus) (UniProt Q9R1A7); assay: Rat pregnane X receptor (rPXR) activation by small molecules, qHTS assay (AID 1346983); settings: rPXR luciferase reporter cells, One-Glo luminescence, 24 h; max activation: active compounds read high; also: nearly all actives have a fitted effect of over 20% in size
Nuclear receptor subfamily 1 group I member 2 (Rattus norvegicus), sequence (Q9R1A7 whole entry, looked up): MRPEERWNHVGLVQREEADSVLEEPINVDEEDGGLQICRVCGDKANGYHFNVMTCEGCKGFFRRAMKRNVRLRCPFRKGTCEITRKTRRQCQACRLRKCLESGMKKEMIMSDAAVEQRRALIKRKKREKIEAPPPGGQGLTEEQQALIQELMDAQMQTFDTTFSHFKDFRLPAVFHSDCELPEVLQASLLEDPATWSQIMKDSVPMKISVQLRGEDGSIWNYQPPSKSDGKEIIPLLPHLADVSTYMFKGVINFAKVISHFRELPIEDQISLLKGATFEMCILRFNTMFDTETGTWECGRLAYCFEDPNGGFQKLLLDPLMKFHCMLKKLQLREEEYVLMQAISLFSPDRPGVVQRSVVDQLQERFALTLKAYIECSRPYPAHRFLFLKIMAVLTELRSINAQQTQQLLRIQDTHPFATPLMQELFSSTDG
Procedure, shortened: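 Cell-based rPXR luciferase reporter assay, 2,000 cells per well, rested 5hr at 37 C before compound addition in DMSO, then 24 hr at 37 C. One-Glo reagent was added and luminescence read after 30 min at room temperature.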
% is scaled to controls: 0 for no effect and ±100 for the full control effect.

C[CH2][Hg][N]1C(=O)C2C(C1=O)C1(Cl)C(Cl)=C(Cl)C2(Cl)C1(Cl)Cl (stereo not given)
active: Potency [2] 11.6 µM
inactive: caspase activation [1] -9.39% [at 19 µM] | caspase-3/7 activation [3] -6.08% [at 19 µM] | activation [4] -20.9% [at 19 µM] | activity, negative = inhibition [5] 0.291% [at 23.6 µM] | activity change, negative = inhibition [6] -5.88% [at 23.6 µM]

CCCCOP(=O)(CCCC)OCCCC
inactive: Potency [1] | Potency [2] | Potency [3] | Potency [4] | Potency [5] | Potency [6]

CCOC(=O)C1(c2ccccc2)CCN(CCC(C#N)(c2ccccc2)c2ccccc2)CC1
inactive: Potency [1] | Potency [3] | Potency [7] | Potency [5] | Potency [6]
active: Potency [4] 3.35 µM | Potency [8] 1.41 µM | Potency [9] 1.12 µM

Cc1cc(C)cc(OP(=O)(Oc2cc(C)cc(C)c2)Oc2cc(C)cc(C)c2)c1
inactive: Potency [1] | Potency [3] | Potency [7] | Potency [5] | Potency [6]
active: Potency [4] 8.77 µM

CN(C)C(=S)S
inactive: Potency [3] | Potency [7]
active: Potency [1] 19.7 µM and 17.2 µM

COc1cccc(C(=O)CCN[C@@H](C)[C@H](O)c2ccccc2)c1
inactive: Potency [1] | Potency [3] | Potency [7] | Potency [4]

CCN(CC)C(=S)[S-].CCN(CC)C(=S)[S-].[Zn+2]
active: Potency [1] 1.08 µM | Potency [2] 2.41 µM | Potency [7] 27.1 µM | Potency [4] 4.29 µM
inactive: Potency [5] | Potency [6]

SCc1ccco1
inactive: Potency [1] | Potency [3] | Potency [7] | Potency [4] | Potency [5] | Potency [6]

CCS(=O)(=O)c1cccnc1S(=O)(=O)NC(=O)Nc1nc(OC)cc(OC)n1
inactive: Potency [1] | Potency [2] | Potency [3] | Potency [5] | Potency [6]

Oc1ccc(I)cc1
inactive: Potency [1] | Potency [3] | Potency [7] | Potency [4] | Potency [5] | Potency [6]

C=CC(=O)OCCCCOC(=O)C=C
active: Potency [2] 24.3 µM
inactive: Potency [1] | Potency [4] | Potency [5] | Potency [6]

Clc1ccc(COC(Cn2ccnc2)c2ccc(Cl)cc2Cl)cc1 (stereo not given)
active: Potency [7] 50.8 µM and 54.3 µM | Potency [4] 6.4 µM and 7.66 µM and 7.5 µM
inactive: Potency [1] | Potency [3] | Potency [5]

O=C(CBr)c1ccc(O)cc1
inactive: Potency [1] | Potency [3] | Potency [7] | Potency [4] | Potency [5] | Potency [6]

Clc1ccc(C(c2ccc(Cl)cc2)C(Cl)(Cl)Cl)cc1
inactive: Potency [1] | Potency [3] | Potency [7] | max activation [10] 8.77% | Potency [9] | Potency [5] | Potency [6]
active: Potency [4] 17.4 µM and 13.3 µM | Potency [8] 22.4 µM

NC(=O)c1ccc(N)nc1
inactive: Potency [1] | Potency [3] | Potency [7] | Potency [4] | Potency [5] | Potency [6]

CCOC(=O)CC(=O)CCl
inactive: Potency [1] | Potency [3] | Potency [7] | Potency [4] | Potency [5] | Potency [6]

Oc1cccc(-c2ccccc2)c1
inactive: Potency [1] | Potency [3] | Potency [7] | Potency [5] | Potency [6]
active: Potency [4] 48.6 µM

CCOc1cc(C(C)(C)C)ccc1C1COC(c2c(F)cccc2F)=N1 (stereo not given)
inactive: Potency [1] | Potency [3] | Potency [7] | Potency [5] | Potency [6]
active: Potency [4] 37.1 µM

[Cd+2].[Cl-].[Cl-]
inactive: Potency [1] | Potency [3]
active: Potency [7] 54.9 µM and 30.6 µM

O=[N+]([O-])c1cc(Cl)ccc1Cl
inactive: Potency [1] | Potency [3] | Potency [7] | Potency [4] | Potency [5] | Potency [6]

CC(C)[C@H](C(=O)OC(C#N)c1cccc(Oc2ccccc2)c1)c1ccc(OC(F)F)cc1 (stereo not given in full)
inactive: Potency [1] | Potency [3] | Potency [7] | Potency [5] | Potency [6]
active: Potency [4] 9.69 µM

CC(Cc1ccc(C(C)(C)C)cc1)CN1C[C@@H](C)O[C@@H](C)C1 (stereo not given in full)
inactive: Potency [1] | Potency [3] | Potency [7] | Potency [5] | Potency [6]
active: Potency [4] 30.6 µM

c1ccc2cc3c(cc2c1)-c1cccc2cccc-3c12
active: Potency [1] 7.59 µM | Potency [4] 2.4 µM
inactive: Potency [3] | Potency [7] | Potency [5] | Potency [6]

CC(=O)O[C@H]1CC[C@@]2(C)C(=CC[C@@H]3[C@@H]2CC[C@]2(C)C(=O)CC[C@@H]32)C1
inactive: Potency [1] | Potency [3] | Potency [7] | max activation [10] -1.42% | Potency [8] | Potency [9] | Potency [5] | Potency [6]
active: Potency [4] 54.5 µM

CCCSP(=O)(OCC)SCCC
inactive: Potency [1] | Potency [3]

Cc1ccc(C(=O)Cl)cc1
inactive: Potency [1] | Potency [3] | Potency [7] | Potency [4] | Potency [5] | Potency [6]

C=CC(=O)OCC(COC(=O)C=C)(COC(=O)C=C)COC(=O)C=C
active: Potency [1] 15.4 µM | Potency [2] 3.86 µM | Potency [7] 15.4 µM
inactive: Potency [5] | Potency [6]

O=C(CCl)Nc1ccccc1
inactive: Potency [1] | Potency [3] | Potency [5] | Potency [6]
active: Potency [2] 54.5 µM

COC(=O)N(C(=O)N1CO[C@@]2(C(=O)OC)Cc3cc(Cl)ccc3C2=N1)c1ccc(OC(F)(F)F)cc1
active: Potency [4] 1.67 µM
inactive: Potency [1] | Potency [3] | Potency [7] | Potency [5] | Potency [6]
